# Experimental data from PubChem BioAssay.
# Several values for one entry are separate records, joined by “and”; a condition that tells them apart may be missing. Identical values can stand only once. For part of these data: Entries with a potency or affinity are not part of this list. Activity calls are given as the source filed them.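 Rule for the calls, unless noted: active = compounds killing one labelled cell type while sparing the other, by normalised counts and ratio limits, not self-fluorescent; inactive = the rest.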
# Experiments:
# [1] = target: 6-phosphogluconate dehydrogenase, decarboxylating (Homo sapiens) (UniProt P52209); assay: inhibition of human phosphogluconate dehydrogenase – biochemical, recombinant enzyme, NADPH absorbance, primary screen (AID 1159550;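 active = at least 20% inhibition of 6-phosphogluconate dehydrogenase activity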); details: recombinant 6PGD, NADPH absorbance 341 nm; at 10 µM; stronger effect = higher value
# [2] = EMT-state selective cytotoxicity in co-culture – imaging, PC-3E GFP, TEM4-18 mCherry, primary screen (AID 1345086); details: PC-3E GFP / TEM4-18 mCherry co-culture, imaging cell counts, at 1 µM; for red/green cell ratio (normalised): actives lie on both sides, counts scaled to control wells, 1 = unselective;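 for all read-outs here: cells exposed to compound for 72 h before imaging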;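 for red/green cell ratio (normalised): normalised mesenchymal count divided by normalised epithelial count so high means epithelial killing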
# [3] = compounds altering circadian rhythm period length – cell-based, LOPAC library, luminescence reporter (AID 2774; call rule not given here;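 note: values are relative to mean of DMSO wells on each plate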); details: circadian reporter cells, at 7 µM, actives lie on both sides
# [4] = test system: Hepatitis C virus NS3 helicase; assay: blockers of NS3h binding to ssDNA – biochemical, fluorescence polarization, LOPAC1280 library, primary screen (AID 687035; in the data active = inhibition above about 37%); details: Purified HCV NS3 helicase, Cy5-dT15 ssDNA binding fluorescence polarization; stronger effect = higher value; concentration not given here
# [5] = compounds altering Cy5-DNA-NS3h complex signal – biochemical, LOPAC1280, artefact control for HCV NS3 helicase inhibitor project (AID 687037; call rule not given here); details: Cy5-DNA-NS3h complex fluorescence interference counterscreen
# [6] = viability loss with induced miR-34 in A549 – imaging, A549 dox-inducible miR-34, nuclei and caspase counts, primary screen (AID 1347080;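 active = compounds whose cell count with miR-34 switched on is under 0.7 times the count with it off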); details: A549 miR-34 inducible, Hoechst nuclei count, 48 h
# [7] = blockers of cellular phospholipid synthesis – cell-based, LOPAC library, screen 4, primary screen (AID 1347384; call rule not given here); details: animal cells, phospholipid biosynthesis inhibition screen; at 10 µM
# [8] = target: Mitogen-activated protein kinase 7 (Homo sapiens) (UniProt Q13164); assay: Gal4-ERK5 driven luciferase induction – cell-based, HTS, primary screen (AID 1508626;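 active = luciferase signal above three times the same-plate solvent-only control wells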;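 note: luciferase driven by Gal4-ERK5 fusion binding five Gal4 sites before minimal TATA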); details: HeLa Gal4-ERK5 transactivation, 18 h, at 5 µM, stronger effect = higher value
# [9] = galactose survival enhancers in mitochondrial complex I cybrids – cell-based, galactose medium, ATP luminescence, primary screen (AID 1645843;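 active = z-score of at least 1.8 in each of two replicates, scored against plate mean and spread of sample wells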;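 note: positive z means more ATP and so rescue of galactose-driven cybrid death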); details: complex I mutant cybrid cells, 72 h, stronger effect = higher value
# [10] = blockers of polyQ-driven CASP3 activation – cell-based (AID 1583); details: polyglutamine-induced caspase-3 activation, cell assay; stronger effect = higher value;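 tested at 10 µM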
# [11] = yeast 75Q aggregation reduction – 75Q-TubU reporter (AID 1593); details: Yeast 75Q polyglutamine aggregation reporter
# [12] = restoration of touch response, mutant HTT neurons – whole organism, C. elegans mechanosensory neurons, N-terminal huntingtin (AID 1599); details: C. elegans polyQ-huntingtin mechanosensory neurons, stronger effect = higher value
# [13] = blockers of cytochrome c efflux from mitochondria – biochemical, purified mitochondria (AID 1603); details: stronger effect = lower value;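 note: mouse liver mitochondria challenged with calcium chloride; signal normalized to the plate average as 100%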
# [14] = polyglutamine aggregate formation blockers (AID 1604); details: polyglutamine-induced protein aggregation inhibition assay; stronger effect = higher value; tested at 2.5 µM
# [15] = glutamate transport activators, MN-1 cells, MN-1 cell line (AID 1612); details: MN-1 motor neuron cells, stronger effect = higher value;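 note: tested at 1 µM final; 0% = mean of DMSO vehicle wells on each plate; positive means more glutamate uptake than control and negative means less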
# [16] = GFP-Q80 aggregate reduction, neuronal-like cells, cell-based, NGF-treated PC12, GFPQ80 (AID 1614); details: PC12 NGF-treated GFP-polyQ80 inclusion reduction;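 note: lower means fewer inclusions and 0 means no inclusions at all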
# [17] = 75Q-TubH aggregate inhibition, S. cerevisiae, yeast (AID 1616); details: S. cerevisiae 75Q-TubH polyglutamine aggregation suppression; stronger effect = higher value
# [18] = P. berghei load reduction in hepatocytes – cell-based, HepG2, luciferase luminescence, HepG2 viability, primary screen (AID 624349; in the data active = parasite load remaining mostly below about 12%, no sharp cut-off; inactive = mostly above about 10%;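 note: 100% = mean of DMSO negative control wells on the same plate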); details: P. berghei liver stage in HepG2, luciferase luminescence, concentration not given here; parasite load remaining: stronger effect = lower value; viability: measured here: HepG2 viability without parasites
# [19] = MELAS cybrid and Rieske KO viability enhancers – cell-based, MELAS cybrids, Rieske KO mouse fibroblasts, CellTiter-Glo, primary screen (AID 1508586;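 active = mean z-score across replicates of 1.96 or higher in either the MELAS or the Rieske mutant cell line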;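 note: z relative to plate mean and SD of compound and empty wells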); details: low glucose
# [20] = measured here: epithelial PC-3E GFP cell survival
# [21] = measured here: mesenchymal TEM4-18 mCherry cell survival
# [22] = stronger effect = lower value, cell number ratio, induced over uninduced
# [23] = measured here: relative caspase fold change +Dox/-Dox
# [24] = measured here: total cells with miR-34 induction, stronger effect = lower value
# [25] = measured here: total cells without miR-34 induction
# [26] = MELAS cybrid survival, CellTiter-Glo 48 h, stronger effect = higher value
# [27] = Rieske KO mouse fibroblast survival, CellTiter-Glo 72 h
# Mitogen-activated protein kinase 7 (Homo sapiens), sequence (Q13164 whole entry, looked up, the tested form may be a part): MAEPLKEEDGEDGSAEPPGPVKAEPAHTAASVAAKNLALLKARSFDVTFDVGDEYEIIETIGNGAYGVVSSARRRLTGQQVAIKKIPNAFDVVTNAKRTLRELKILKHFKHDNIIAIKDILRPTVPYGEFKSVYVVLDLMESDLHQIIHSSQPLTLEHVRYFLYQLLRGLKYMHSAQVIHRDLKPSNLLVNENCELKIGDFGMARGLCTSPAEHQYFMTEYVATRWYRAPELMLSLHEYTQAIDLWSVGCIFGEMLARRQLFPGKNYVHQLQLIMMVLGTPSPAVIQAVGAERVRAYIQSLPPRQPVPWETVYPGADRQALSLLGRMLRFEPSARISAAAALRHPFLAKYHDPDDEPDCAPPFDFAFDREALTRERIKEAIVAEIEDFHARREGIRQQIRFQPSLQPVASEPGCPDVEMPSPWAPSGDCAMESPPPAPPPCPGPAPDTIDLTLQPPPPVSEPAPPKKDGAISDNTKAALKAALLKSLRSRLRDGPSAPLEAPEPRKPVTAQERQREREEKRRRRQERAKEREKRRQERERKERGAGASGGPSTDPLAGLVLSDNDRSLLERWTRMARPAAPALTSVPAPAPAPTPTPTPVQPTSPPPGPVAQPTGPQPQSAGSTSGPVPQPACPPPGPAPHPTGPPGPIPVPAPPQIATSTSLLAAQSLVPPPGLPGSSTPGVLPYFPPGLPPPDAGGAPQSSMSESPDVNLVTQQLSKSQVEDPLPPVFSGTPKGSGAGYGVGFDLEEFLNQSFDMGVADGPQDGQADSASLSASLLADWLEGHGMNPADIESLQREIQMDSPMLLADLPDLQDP
# 6-phosphogluconate dehydrogenase, decarboxylating (Homo sapiens), sequence (P52209 whole entry, looked up): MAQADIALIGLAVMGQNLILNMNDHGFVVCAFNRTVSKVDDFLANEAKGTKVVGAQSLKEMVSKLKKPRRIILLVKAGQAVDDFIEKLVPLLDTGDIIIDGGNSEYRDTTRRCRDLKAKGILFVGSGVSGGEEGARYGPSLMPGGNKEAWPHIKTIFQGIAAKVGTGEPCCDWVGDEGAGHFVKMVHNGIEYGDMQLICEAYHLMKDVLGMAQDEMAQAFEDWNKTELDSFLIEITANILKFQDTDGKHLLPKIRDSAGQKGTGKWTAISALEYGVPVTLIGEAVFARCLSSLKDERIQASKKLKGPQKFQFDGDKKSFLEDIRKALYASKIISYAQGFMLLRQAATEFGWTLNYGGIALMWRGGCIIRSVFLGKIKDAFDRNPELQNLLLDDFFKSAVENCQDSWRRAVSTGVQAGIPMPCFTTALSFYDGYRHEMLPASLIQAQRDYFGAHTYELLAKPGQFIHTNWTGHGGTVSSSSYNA
structure (smiles),measurement,setting,value
N.N.O=C([O-])C1(C(=O)[O-])CCC1.[Pt+2],inhibition,[1],-2.44% (inactive)
same,red/green cell ratio (normalised),[2],0.96 (inactive)
same,normalised cell number,[2]; [20],1.09
same,normalised cell number,[2]; [21],1.04
CCCCOc1cc(CC2CNC(=O)N2)ccc1OC (stereo not drawn),period change,[3],0.115 h (inactive)
same,inhibition,[4],-2% (inactive)
same,fluorescence ratio (interference),[5],1 (inactive)
same,inhibition,[1],1.84% (inactive)
same,red/green cell ratio (normalised),[2],1.01 (inactive)
same,normalised cell number,[2]; [20],1.14
same,normalised cell number,[2]; [21],1.15
same,fold change,[6]; [22],0.994 (inactive) and 1.05 (inactive) and 0.91 (inactive)
same,fold change,[6]; [23],1.87 and 1.3 and 0.769
same,cell count,[6]; [24],10200 and 6130 and 8720
same,cell count,[6]; [25],10300 and 5830 and 9590
same,outcome,[7],inactive
same,luciferase signal,[8],60 AU (inactive)
same,z-score,[9],0.26 (inactive) and -0.055 (inactive)
CC(=O)/C(=C\c1ccccc1)CC(=O)O,inhibition,[1],3.72% (inactive)
same,red/green cell ratio (normalised),[2],0.99 (inactive)
same,normalised cell number,[2]; [20],1.18
same,normalised cell number,[2]; [21],1.16
NCCc1cnc[nH]1,inhibition,[10],-28.4%
same,score,[11],1.16
same,rescue above control,[12],-5.3
same,cytochrome c release ratio,[13],0.91
same,inhibition of aggregation,[14],51.2%
same,glutamate uptake change,[15],-0.34%
same,inclusion score,[16],2
same,aggregation suppression score,[17],1.08
same,period change,[3],0.14 h (inactive)
same,parasite load remaining,[18],99.6% (inactive) and 68.2% (inactive)
same,viability,[18],74.2% and 99%
same,inhibition,[4],-3% (inactive)
same,fluorescence ratio (interference),[5],1 (inactive)
same,inhibition,[1],11.6% (inactive)
same,red/green cell ratio (normalised),[2],1.19 (inactive)
same,normalised cell number,[2]; [20],0.99
same,normalised cell number,[2]; [21],1.18
same,outcome,[7],inactive
same,z-score,[19]; [26],1.03 (inactive) and -0.124 (inactive) and -0.135 (inactive)
same,z-score,[19]; [27],-0.434 and -0.222 and -0.159
same,luciferase signal,[8],68 AU (inactive)
same,z-score,[9],0.205 (inactive) and 0.305 (inactive) and 0.49 (inactive)
COc1cc(OC)c(-c2c(OC)cc(OC)cc2OC)c(OC)c1,inhibition,[1],11.7% (inactive)
same,red/green cell ratio (normalised),[2],1.06 (inactive)
same,normalised cell number,[2]; [20],0.99
same,normalised cell number,[2]; [21],1.04
COc1cc(OC)c2c(=O)cc(-c3ccccc3)oc2c1,inhibition,[1],13.7% (inactive)
same,red/green cell ratio (normalised),[2],0.95 (inactive)
same,normalised cell number,[2]; [20],1.06
same,normalised cell number,[2]; [21],1.01
COc1ccc(C(=O)c2ccc(O)cc2)c(O)c1O,inhibition,[1],-5.23% (inactive)
same,red/green cell ratio (normalised),[2],1.05 (inactive)
same,normalised cell number,[2]; [20],0.85
same,normalised cell number,[2]; [21],0.89
O=C1CC(c2ccccc2)Oc2ccccc21 (stereo not drawn),inhibition,[1],1.48% (inactive)
same,red/green cell ratio (normalised),[2],0.93 (inactive)
same,normalised cell number,[2]; [20],1.14
same,normalised cell number,[2]; [21],1.06
O=c1cc(-c2ccccc2)oc2cc(O)c(O)c(O)c12,parasite load remaining,[18],140% (inactive)
same,viability,[18],91.4%
same,inhibition,[1],4.11% (inactive)
same,red/green cell ratio (normalised),[2],0.84 (inactive)
same,normalised cell number,[2]; [20],1.08
same,normalised cell number,[2]; [21],0.91
same,fold change,[6]; [22],1.03 (inactive) and 0.801 (inactive) and 0.986 (inactive)
same,fold change,[6]; [23],1.01 and 1.16 and 0.831
same,cell count,[6]; [24],5800 and 6380 and 7810
same,cell count,[6]; [25],5640 and 7960 and 7920
same,z-score,[19]; [26],-0.448 (inactive)
same,z-score,[19]; [27],-1.5
same,luciferase signal,[8],60 AU (inactive)
same,z-score,[9],-0.805 (inactive)
COc1cc(OC)c2c(=O)c(-c3ccccc3)c(C)oc2c1OC,inhibition,[1],-9.49% (inactive)
same,red/green cell ratio (normalised),[2],1.02 (inactive)
same,normalised cell number,[2]; [20],1.09
same,normalised cell number,[2]; [21],1.11
